Assay outcomes from PubChem BioAssay.
This is a sample that favours compounds with a hit; in the whole collection about 18% have one here.
LDHA block: LDHA (human) enzyme inhibition | purified LDHA, NADH/diaphorase-resazurin fluorescence; hits give low values | activity change, % (values are at about 110 or 230 µM) | actives 0.15% (n = 480,000) | AID 1347041; in the data active = activity change below about -30%; inconclusive = mostly about -25% to -30%
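Resorufin fluorescence (ex540/em590), read at 0 and 20 min after diaphorase/resazurin addition, reports the NADH left after a 5 min room-temperature reaction of 2 nM human LDH5 with 0.06 mM NADH and 0.2 mM pyruvate.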
RORgamma inh: blocks mouse ROR gamma transcriptional activity. Drosophila S2 Gal4-RORgamma UAS-luciferase reporter, 20 h. Potency, µM (titrated, usually from 53.6 µM), usual class: inhibitors. actives 5.4% (n = 310,000); note: nearly all actives have a fitted effect of over 60% in size
Target sequence (P51450 whole entry, looked up, the tested form may be a part): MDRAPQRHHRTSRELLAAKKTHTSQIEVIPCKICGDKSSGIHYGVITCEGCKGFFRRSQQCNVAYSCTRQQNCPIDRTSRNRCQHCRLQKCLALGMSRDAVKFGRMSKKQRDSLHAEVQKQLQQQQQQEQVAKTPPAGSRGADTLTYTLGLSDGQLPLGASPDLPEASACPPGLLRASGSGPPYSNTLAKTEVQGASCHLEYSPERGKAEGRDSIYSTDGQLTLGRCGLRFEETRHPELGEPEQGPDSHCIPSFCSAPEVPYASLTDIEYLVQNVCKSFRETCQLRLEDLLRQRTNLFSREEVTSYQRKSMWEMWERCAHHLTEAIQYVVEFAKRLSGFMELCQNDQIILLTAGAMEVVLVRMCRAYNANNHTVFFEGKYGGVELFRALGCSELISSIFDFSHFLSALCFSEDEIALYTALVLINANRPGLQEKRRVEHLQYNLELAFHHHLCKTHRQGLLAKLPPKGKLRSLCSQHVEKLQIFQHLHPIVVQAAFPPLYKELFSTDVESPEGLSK
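Drosophila Schneider cells stably carrying a metallothionein-driven Gal4 DBD–ROR gamma fusion and a UAS-Photinus luciferase reporter were exposed to compound for 1 hr, then induced with copper sulfate (700 uM final) for 20 hr at ambient temperature before luminescence reading.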
DT40 TDP1 no CPT: qHTS for Inhibitors of human tyrosyl-DNA phosphodiesterase 1 (TDP1): qHTS in cells in absence of CPT | DT40 Tdp1-/- hTDP1 cells, no CPT, ATP luminescence, 48 h | Potency, µM (titrated, usually from 46.2 µM), hits mostly inhibitors | actives 15% (n = 420,000) | AID 686978, 2013; note: nearly all actives have a fitted effect of over 55% in size
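Stably hTDP1-transfected Tdp1-null chicken DT40 cells were treated with library compounds minus camptothecin and grown for at least 48 hr at 37 °C, after which cellular ATP was quantified by luminescence.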
Gal4-VP16 FLuc: counter-screen for ROR gamma inhibitors: Gal4-VP16 reporter | Drosophila S2 Gal4-VP16 UAS-luciferase, luminescence, 20 h | Potency, µM (titrated, usually from 53.6 µM), actives largely listed as inhibitors | actives 3.5% (n = 310,000);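 note: Gal4-VP16 expression switched on by copper sulfate through the metallothionein promoter; nearly all actives have a fitted effect of over 50% in size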
DT40 TDP1 CPT: DT40-hTDP1 cell growth loss with CPT. chicken DT40 Tdp1-/-;hTDP1 cells + 20 nM CPT, ATP luminescence, 48 h. Potency, µM (highest dose often 46.2 µM), hits mostly inhibitors. actives 12% (n = 420,000). AID 686979; note: nearly all actives have a fitted effect of over 55% in size
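Chicken DT40 Tdp1-/- cells stably complemented with human TDP1 were seeded at 400 cells/well in medium containing 20 nM camptothecin, exposed to pin-transferred compounds, and grown at 37 °C for at least 48 hr. Viability was read as ATP luminescence.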
IL1B secr inh: inflammasome signaling inhibition, IL-1 beta readout | THP-1 LPS/ATP IL-1B secretion, AlphaLISA, 16 h; hits give low values | activity change, % at 57.5 µM | actives 4.7% (n = 360,000); in the data active = activity change below about -50%; inconclusive = mostly about -30% to -49%
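Secreted IL-1B measured by AlphaLISA bead assay after 16 h compound exposure of THP-1 cells; compounds (final up to 57.5 uM) added 1 h before LPS (250 ng/mL) and ATP (1.25 mM) stimulation; lower signal means less secretion.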
Numbers stand for hits; - = inactive; ? = inconclusive; . = no result shown; [ ] = remark or other dose. Unless noted, calls come from the whole dose curve; as a rule, active = well fitted curve in the direction sought with a large enough effect; inconclusive = small, poorly fitted or top-dose-only effect, or another doubt; inactive = no such curve, though single readings can be large; an effect the other way counts as inactive or inconclusive.

SMILES	LDHA block	RORgamma inh	DT40 TDP1 no CPT	Gal4-VP16 FLuc	DT40 TDP1 CPT	IL1B secr inh
Cc1cccc(-n2ncc3c(NCCCO)ncnc32)c1	-	-	-	-	-	-
CC(=O)c1cccc(NC(=O)COc2cc3oc(=O)c(CC(C)O)c(C)c3cc2Cl)c1 (stereo not drawn)	-	-	21µM	-	?	-
O=C(Oc1cc(=O)oc2ccccc12)c1ccccc1	-	-	2.3µM	-	2.6µM	-
c1ccc(Nc2ncnc3sccc23)cc1	-	-	-	-	-	-
Cc1cc(=O)oc2cc(OCC3CC(c4ccc(Br)cc4)=NO3)ccc12 (stereo not drawn)	-	-	16.4µM	?	?	-
COc1ccc(NC(=S)NCc2ccccc2)c(OC)c1	-	15.8µM	?	?	-	-
CCCNc1nc(-c2ccc(S(=O)(=O)N3CCCCCC3)cc2)cs1	-	.	.	.	.	.
COc1ccc(C(C#N)N2CCC(c3ccccc3)=N2)cc1 (stereo not drawn)	-	-	?	-	?	-90
O=C(Nc1cccnc1)c1cc(-c2cccc(Br)c2)nc2ccccc12	-	-	16µM	-	?	-
CC1(C)CC2CC(C)(CN2C(=S)Nc2ccccc2F)C1 (stereo not drawn)	-	3.98µM	13µM	-	20.6µM	-
CC1CCCN(CCCNC(=O)CN2C(=O)CCn3nc(-c4cn(C)c5ccccc45)cc32)C1 (stereo not drawn)	-	.	.	.	.	.
Cc1ccc(OCCNCc2ccccc2)c(C)c1	-	-	?	-	?	-
COc1ccc(C)cc1NC(=O)n1ncc2c(C)cccc21	-	-	?	-	-	-
COc1ccc(NC(C)=O)cc1NC(=O)C(=O)c1c[nH]c2ccccc12	-	.	.	.	.	.
O=C(O)c1ccc(-c2ccc(F)cc2)cc1	-	.	.	.	.	.
COc1ccc(OC)c(NC(=O)c2oc(=O)c3ccccc3c2-c2ccccc2)c1	-	.	21µM	.	?	.
CCOC(=O)C1CCN(S(=O)(=O)c2ccc3c(c2)CCCN3C(C)=O)CC1	-	-	-	-	-	-
N#C/C(=C(\O)Cc1ccccc1)c1nc2ccccc2[nH]1	-	2.82µM	?	?	?	-
Cc1cc(-c2ccc([N+](=O)[O-])cc2)nc2ccccc12	-	-	-	-	-	-
N#Cc1c(-c2ccc(F)cc2)cc(-c2ccccc2)nc1SCC(=O)NCC(=O)O	-80	-	-	-	?	-
CC(C)c1nc2ccc(C(=O)NCCCN3CCN(c4ccc(F)cc4)CC3)cc2o1	-	.	?	.	?	.
O=C(NC(=S)Nc1ccc2c(c1)OCO2)c1ccc(Cl)cc1	-	5µM	?	5.6µM	?	-
C=C(C)Cn1c(SCC(=O)Nc2ccccc2)nc2c1c(=O)[nH]c(=O)n2C	-	.	.	.	.	.
O=C(CCc1nnc2ccc(N3CCCCC3)nn12)N1CCCC1	-	.	.	.	.	.
Cc1cccc(OCC(=O)Nc2nc(-c3ccc(S(=O)(=O)N4CCOCC4)cc3)cs2)c1C	-	.	.	.	.	.
SMILES	LDHA block	RORgamma inh	DT40 TDP1 no CPT	Gal4-VP16 FLuc	DT40 TDP1 CPT	IL1B secr inh
CCCCOC(=O)c1ccc(NC(=S)NC(=O)c2ccco2)cc1	-	11µM	?	?	?	-
COc1cc(NC(=O)CCl)ccc(=O)c1	-	.	18.4µM	.	13µM	-
Cc1ccc(Cl)cc1N1CCN(C(=O)COc2cc(=O)n(C)c3ccccc23)CC1	-	.	23.1µM	.	?	.
CCOc1c(Br)cc(C(=O)Nc2nnc(C3CC3)s2)cc1OC	-	.	.	.	.	.
O=C(Nc1cccnc1)c1ccc([N+](=O)[O-])o1	-	-	15µM	?	9.2µM	-92
CCOC(=O)CCNC(=O)c1ccc(Br)cc1Cl	-	.	.	.	.	.
CCCc1ccc(-c2cc(C(=O)NC3=NCCS3)c3ccccc3n2)cc1	-	1.8µM	?	1.6µM	?	-53
COc1ccc(S(=O)(=O)NCc2ccccn2)c(C)c1C	-	?	?	-	-	-
O=C(Nc1ccccn1)c1ccc2c(c1)OCCO2	-	10µM	?	-	?	-
Cc1ccc(C)c(CN2CCC(CNC(=O)Nc3cn(CC(C)C)c(=O)c4ccccc34)CC2)c1	-	.	.	.	.	.
Cc1ccc2nc(SCC(=O)Nc3ccccc3N3CCOCC3)c(C#N)cc2c1	-	-	3.26µM	?	4.61µM	-
Cc1ccc2occ(/C=N/NC(=O)c3ccc(O)cc3)c(=O)c2c1	-	20µM	?	-	?	-
COC(=O)c1sc2nc(C)nc(SCC(=O)Nc3sccc3C(N)=O)c2c1C	-	.	16.4µM	.	18.4µM	-
COc1ccc(OC)c(-c2csc(NC(=O)c3ccc(F)cc3)n2)c1	-	11.2µM	?	10µM	7.31µM	-
O=C(CCl)c1cc2c3c(c1)CC(=O)N3CCC2	-	2µM	0.33µM	3.5µM	1.2µM	-71
CC(C)CNC(=S)NC1CCCC1	-	10µM	-	?	-	-
CN(CC(=O)Nc1cc(S(=O)(=O)N2CCCCCC2)ccc1Cl)Cc1ccc2c(c1)OCO2	-	.	?	.	16µM	-
CC(SC(C)c1ccccc1Cl)C(=O)NC(N)=O (stereo not drawn)	-	.	.	.	.	.
COc1ccccc1NS(=O)(=O)c1cc(NC(=O)c2ccccc2F)ccc1N1CCOCC1	-	-	13µM	-	16.4µM	-
OCCN1CCN(c2nc(-c3ccccc3)c3cc(Cl)ccc3n2)CC1	-	-	23µM	-	?	-52
Cc1ccc(S(=O)(=O)NCC(=O)NCC(=O)NC(C)c2ccccc2Br)cc1C (stereo not drawn)	-	-	-	-	-	-
COc1ccc(C(=O)c2ccc(OC)c(OC)c2)cc1OC	-	-	?	-	?	-
COc1cc2c(C(F)(F)F)c(-c3ccc(C#N)cc3)oc(=O)c2cc1OC	-	.	-	.	-	-
Cc1ccc(C(=O)C(NC(=O)c2ccco2)N2CCOCC2)cc1 (stereo not drawn)	-	-	-	-	-	-
FC(F)(F)c1ccc(Cl)c(-n2c(Cc3cccs3)n[nH]c2=S)c1	-	?	-	-	-	-
CCCCn1c(SCC(=O)c2ccccc2)nc2ccsc2c1=O	-	?	18.4µM	-	?	-58.7
COc1cc(NC(=O)c2ccc(Cn3cc(Br)cn3)cc2)ccc1OC(F)F	-	.	.	.	.	.
CCOC(=O)c1cc2cc(F)ccc2[nH]1	-	.	.	.	.	.
CCOC(=O)c1c(NC(=O)CC2SC(N)=NC2=O)sc(C)c1C (stereo not drawn)	-	?	-	-	23µM	-
COc1ccc(NC(=O)C2(C)Cc3c(-c4ccccc4)ccnc3O2)cc1OC (stereo not drawn)	-	.	?	.	?	-
